Measured values reported in PubChem BioAssay.
Calls of active or inactive are those of the source.

Columns and labels:
[1] = compounds binding Alexa647 anti-His antibody – biochemical, small-molecule microarray, 635 nm fluorescence, artefact control for SMM control protein annotation, primary screen (AID 1128); details: higher = more signal;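 also: score merges feature fluorescence with signal-to-noise for each printed compound spot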
[2] = tested on: Human papillomavirus type 1a E7 protein (residues 1-88); experiment: HPV1a E7 small-molecule binders, primary screen, biochemical, small-molecule microarray, residues 1-88, 635 nm (AID 1129); details: small-molecule microarray binding, fluorescence 635 nm; higher = more signal
[3] = target: Focal adhesion kinase 1 (Homo sapiens) (UniProt Q05397); experiment: PTK2 protein binding on printed compound slides – biochemical, small-molecule microarray, 635/667 nm fluorescence, BSA, DTT, primary screen (AID 1130); details: 635 nm fluorescence, higher = more signal;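 also: composite of spot emission at 667 nm and signal to noise over triplicate slides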
[4] = tested on: Fibrinogen (Alexa647-labelled); experiment: Alexa647-fibrinogen binding to printed small molecules – biochemical, small-molecule microarray, 635/667 nm fluorescence, artefact control for SMM control-protein annotation, profiling panel (AID 1131); details: fibrinogen-A647 binding fluorescence, higher = more signal;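 also: z-score merges 667 nm fluorescence with per-spot signal-to-noise over triplicate slides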
[5] = target: Follistatin (Homo sapiens) (UniProt P19883); experiment: FST protein binding to printed compounds – biochemical, small-molecule microarray, 635/667 nm fluorescence, primary screen (AID 1132); details: 635 nm fluorescence, higher = more signal
[6] = target: Fibroblast growth factor 2 (Homo sapiens) (UniProt P09038); experiment: basic fibroblast growth factor binding to printed compounds – biochemical, small-molecule microarray, 635/667 nm fluorescence, primary screen (AID 1133); details: FGF2, fluorescence 635/667, higher = more signal
[7] = JC-1 mitochondrial potential readout, lung cancer cells – cell-based, A549, JC-1 fluorescence, basal, 24 h, 100 nL, profiling panel (AID 1138); details: higher = more signal;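 also: A549 lung adenocarcinoma cells under basal conditions with no added stimulus; test concentration not given here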
Lefty1 = Lefty1 protein binding to printed compounds – biochemical, small-molecule microarray, 635/667 nm fluorescence, primary screen (AID 1139); details: fluorescence 635/667, higher = more signal
[8] = tested on: wheat germ agglutinin (Triticum aestivum), Alexa647-labelled; experiment: Alexa647-WGA lectin binding to printed small molecules – biochemical, small-molecule microarray, 635/667 nm fluorescence, artefact control for SMM control-protein annotation, profiling panel (AID 1140); details: WGA-A647 binding, 635 nm fluorescence, higher = more signal;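 also: score merges 667 nm feature emission with signal to noise over triplicate slides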
[9] = target: Luciferin 4-monooxygenase (Photinus pyralis) (UniProt P08659); experiment: inhibition of purified Photinus pyralis luciferase – biochemical, luminescence, purified enzyme, 2006 set, primary screen (AID 1141); details: purified firefly luciferase, SteadyGlo luminescence, 30 min; higher = more signal, called active from +8 up or from −8 down;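 also: cell-free assay with purified firefly luciferase at 100 ng per well in PBS; test concentration not given here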
Chain of Luciferin 4-monooxygenase (Photinus pyralis) (P08659 whole entry, looked up): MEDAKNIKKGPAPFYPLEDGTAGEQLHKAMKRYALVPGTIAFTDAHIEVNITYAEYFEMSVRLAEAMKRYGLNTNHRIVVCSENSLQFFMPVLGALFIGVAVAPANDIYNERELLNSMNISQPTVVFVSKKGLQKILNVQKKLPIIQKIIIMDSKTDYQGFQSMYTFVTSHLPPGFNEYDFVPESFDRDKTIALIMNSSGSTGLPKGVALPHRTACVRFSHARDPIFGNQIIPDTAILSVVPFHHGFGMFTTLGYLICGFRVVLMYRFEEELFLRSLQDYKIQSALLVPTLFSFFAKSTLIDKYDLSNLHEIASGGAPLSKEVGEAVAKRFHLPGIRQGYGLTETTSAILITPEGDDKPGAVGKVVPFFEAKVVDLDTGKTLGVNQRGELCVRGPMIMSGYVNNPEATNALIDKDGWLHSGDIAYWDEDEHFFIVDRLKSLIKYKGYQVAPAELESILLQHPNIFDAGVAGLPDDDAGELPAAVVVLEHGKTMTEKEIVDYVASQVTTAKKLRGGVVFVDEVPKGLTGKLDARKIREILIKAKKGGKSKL

Chain of Follistatin (Homo sapiens) (P19883 whole entry, looked up): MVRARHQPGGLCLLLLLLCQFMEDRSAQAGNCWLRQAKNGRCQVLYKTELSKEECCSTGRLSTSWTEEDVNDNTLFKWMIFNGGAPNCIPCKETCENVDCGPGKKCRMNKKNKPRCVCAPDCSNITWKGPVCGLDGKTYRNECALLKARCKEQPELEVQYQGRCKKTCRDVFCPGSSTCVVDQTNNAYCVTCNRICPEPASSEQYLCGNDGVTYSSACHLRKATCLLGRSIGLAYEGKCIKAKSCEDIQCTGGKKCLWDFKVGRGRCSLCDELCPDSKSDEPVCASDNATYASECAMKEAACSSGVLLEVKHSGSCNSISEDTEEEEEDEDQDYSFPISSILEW
Chain of Focal adhesion kinase 1 (Homo sapiens) (Q05397 whole entry, looked up): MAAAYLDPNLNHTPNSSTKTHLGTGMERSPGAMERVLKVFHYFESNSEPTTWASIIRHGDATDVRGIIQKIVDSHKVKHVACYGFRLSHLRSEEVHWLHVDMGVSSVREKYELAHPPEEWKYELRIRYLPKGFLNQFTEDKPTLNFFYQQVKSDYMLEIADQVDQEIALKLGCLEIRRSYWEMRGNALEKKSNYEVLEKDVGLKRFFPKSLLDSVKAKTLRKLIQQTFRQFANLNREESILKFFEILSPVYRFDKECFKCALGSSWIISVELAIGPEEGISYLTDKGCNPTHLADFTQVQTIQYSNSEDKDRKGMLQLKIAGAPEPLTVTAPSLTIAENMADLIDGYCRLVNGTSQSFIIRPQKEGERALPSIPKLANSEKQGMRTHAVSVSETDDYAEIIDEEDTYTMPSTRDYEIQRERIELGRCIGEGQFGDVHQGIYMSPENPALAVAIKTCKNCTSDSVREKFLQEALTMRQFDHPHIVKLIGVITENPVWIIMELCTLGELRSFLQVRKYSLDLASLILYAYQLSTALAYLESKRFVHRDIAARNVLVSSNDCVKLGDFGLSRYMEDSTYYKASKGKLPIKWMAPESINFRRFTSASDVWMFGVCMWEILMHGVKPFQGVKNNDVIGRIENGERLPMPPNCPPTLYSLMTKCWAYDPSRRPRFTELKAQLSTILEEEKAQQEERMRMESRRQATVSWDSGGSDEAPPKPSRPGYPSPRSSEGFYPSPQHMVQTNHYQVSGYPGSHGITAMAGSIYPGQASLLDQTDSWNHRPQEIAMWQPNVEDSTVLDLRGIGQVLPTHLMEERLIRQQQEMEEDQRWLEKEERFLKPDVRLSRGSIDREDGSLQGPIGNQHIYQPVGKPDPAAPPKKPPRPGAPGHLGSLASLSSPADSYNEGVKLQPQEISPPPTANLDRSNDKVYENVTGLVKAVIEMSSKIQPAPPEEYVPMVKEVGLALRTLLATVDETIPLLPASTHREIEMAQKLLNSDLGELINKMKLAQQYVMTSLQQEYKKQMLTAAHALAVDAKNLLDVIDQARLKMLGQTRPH
Chain of Fibroblast growth factor 2 (Homo sapiens) (P09038 whole entry, looked up): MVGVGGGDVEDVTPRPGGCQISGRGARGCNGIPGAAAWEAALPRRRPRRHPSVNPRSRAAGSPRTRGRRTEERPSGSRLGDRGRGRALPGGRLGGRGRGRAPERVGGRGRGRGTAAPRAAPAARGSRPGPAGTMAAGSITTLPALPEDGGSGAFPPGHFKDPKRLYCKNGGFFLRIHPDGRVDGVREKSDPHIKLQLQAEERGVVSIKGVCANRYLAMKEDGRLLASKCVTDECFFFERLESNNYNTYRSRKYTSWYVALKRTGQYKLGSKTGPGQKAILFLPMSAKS

| Compound | composite z-score [1] | composite z-score [2] | composite z-score [3] | composite z-score [4] | composite z-score [5] | composite z-score [6] | z-score [7] | composite z-score (Lefty1) | composite z-score [8] | z-score [9] |
| --- | --- | --- | --- | --- | --- | --- | --- | --- | --- | --- |
| C=C(COC)/C(=C/C[C@@H](OC(=O)c1ccncc1)c1cccc(OCCO)c1)c1cnc2ccccc2c1 | 2.26 | 1.17 | 0.191 | 0.922 | 1.48 | 1.68 | 0.746 | 1.64 | 1.55 | -1.68 (inactive) |
| COc1ccc([Si](C)(C)[C@H]2[C@H](CCn3cc([C@H](O)c4ccccc4)nn3)O[C@@]3(C(=O)N(Cc4ccc(N5CCC5=O)cc4)c4ccccc43)[C@@H]2C)cc1 | 0.814 | 0.578 | -0.441 | -0.116 | 1.25 | 1.47 | 0.527 | 1.18 | 0.264 | 0.465 (inactive) |
| CC[C@@H]1[C@H]2C3C(=O)N(CC)C(=O)C3CC(=O)[C@H]2[C@H](c2ccc(C)cc2)N1S(=O)(=O)c1ccc(C)cc1 (stereo not given in full) | 0.733 | 1.1 | 0.213 | 0.142 | 0.532 | 0.087 | 1.18 | 0.201 | 0.676 | 0.497 (inactive) |
| O=C1O[C@@H](c2ccccc2)[C@@H](c2ccccc2)N2[C@@H](c3ccccc3OCCO)[C@]3(C(=O)Nc4ccc(C#CC5=CCCCC5)cc43)[C@@H](C(=O)NC[C@H](O)c3ccccc3)[C@H]12 | 1.08 | 1.13 | 0.0363 | 0.883 | 0.961 | 1.51 | -1.69 | 1.02 | -0.186 | -1.32 (inactive) |
| CN(C)CCCCNC(=O)[C@H]1C[C@H]2C(=O)N3CCC[C@H]3C(=O)N2[C@H]1c1ccc(O)cc1 | -0.268 | -1.6 | -0.401 | -1.05 | 0.443 | -1.01 | -0.983 | -0.428 | -0.534 | 0.501 (inactive) |
| C=C(CCCC)/C(=C/C[C@@H](OC(C)=O)c1ccc(CO)o1)c1cc(C(=O)OC)ccc1OC | 0.746 | 0.961 | 0.506 | 0.715 | 1.33 | 1.17 | 0.522 | 1.22 | 0.454 | -2.87 (inactive) |
| O=C1O[C@H](c2ccccc2)[C@H](c2ccccc2)N2[C@H]1[C@@H](C(=O)O)[C@]1(C(=O)Nc3ccccc31)[C@H]2c1ccc(O)cc1 | -0.585 | -0.0964 | 0.133 | -1.31 | 0.0111 | 0.152 | 0.226 | -0.634 | -0.55 | 0.002 (inactive) |
| CC(C)(C)OC(=O)CC[C@]1(C(=O)O)N=C(c2ccc(OCCCO)cc2)O[C@H]1c1ccccc1 | 0.548 | 0.611 | 0.0043 | 0.284 | 0.329 | -0.236 | -0.132 | 0.0766 | 0.247 | 0.476 (inactive) |
| CC=CC(O)C1C=CC2C(=O)N(c3ccccc3)C(=O)C2N1Nc1ccc([N+](=O)[O-])cc1 (stereo not given) | 1.58 | 0.644 | 0.427 | 0.752 | 0.495 | 0.194 | -0.645 | 0.112 | 0.645 | 1.28 (inactive) |
| CCOC(=O)C[C@H]1[C@H](OC(=O)c2ccccc2-c2ccccc2)[C@@H](NC(=O)c2ccc3ccccc3n2)c2cc(OCCCO)ccc2N1C(=O)c1ccc2ccccc2n1 | 1.22 | 0.374 | 0.281 | 0.74 | 0.474 | 0.202 | 0.481 | 0.659 | 0.0363 | 0.761 (inactive) |
| COc1ccc(C(O)C2C=CC3C(=O)N(c4ccccc4)C(=O)C3N2Nc2ccc(C#N)cc2)c2ccccc12 (stereo not given) | 1.67 | 1.25 | 0.0632 | 0.979 | 0.944 | -0.012 | -0.616 | 0.392 | 1.04 | -0.786 (inactive) |
| C=CC[C@@]1(C(=O)O)N=C(c2ccc(OCCCO)cc2)O[C@@H]1c1ccccc1 | 3.53 | 1.15 | 0.3 | -0.184 | -0.759 | -0.893 | 0.959 | -0.726 | 1.27 | -0.171 (inactive) |
| C=CCOC(=O)[C@@H]1[C@H]2C(=O)O[C@H](c3ccccc3)[C@H](c3ccccc3)N2[C@H](c2ccc(OCCOC(=O)[C@H]3C[C@H]4C(=O)N[C@@H](CCCCNC(C)=O)C(=O)N4[C@H]3c3cccc(OCCO)c3)cc2)[C@@]12C(=O)Nc1ccc(I)cc12 | 1.98 | 1.19 | 0.323 | 0.777 | 1.43 | 1.45 | -1.11 | 1.28 | -0.045 | -0.662 (inactive) |
| C[C@H]1C2=C3C(CC[C@H]4C(OCc5ccc(F)cc5C(F)(F)F)OC[C@](C)([C@@H]34)N(C(=O)OC(C)(C)C)C2)C2COC(=O)OCC21 (stereo not given in full) | 2.42 | 1.16 | 1.46 | 0.96 | 0.856 | -1.5 | 1.75 | -0.225 | 0.792 | 1.85 (inactive) |
| [N-]=[N+]=NCc1ccccc1C[C@]1(C(=O)NCC(O)CO)N=C(c2ccc(OCCCO)cc2)O[C@H]1c1ccccc1CN=[N+]=[N-] (stereo not given in full) | 2.73 | 1.2 | 0.116 | 0.973 | 1.3 | 0.495 | 0.618 | -0.204 | 0.205 | -0.0074 (inactive) |
| C=CCOC(=O)[C@H]1[C@@H]2C(=O)O[C@@H](c3ccccc3)[C@@H](c3ccccc3)N2[C@@H](c2ccc(OCCOC(=O)[C@H]3C[C@H]4C(=O)N[C@@H](Cc5ccccc5)C(=O)N4[C@H]3c3ccc(O)cc3)cc2)[C@]12C(=O)Nc1ccc(I)cc12 | 0.951 | 1.14 | 0.665 | 0.565 | 1.32 | 1.29 | -0.395 | 1.69 | 0.958 | -0.649 (inactive) |
| COc1ccccc1CN1C(=O)c2ccccc2[C@@H](C(=O)NC(C)C)[C@@H]1c1ccc(CO)cc1 | 1.73 | 1.15 | 0.476 | 1.01 | 1.33 | 1.32 | 1.43 | 0.456 | 0.112 | -0.586 (inactive) |
| O=C(CCCCCCC(=O)Nc1ccccc1)N/N=C/c1ccccc1 | 0.602 | -0.581 | -0.266 | -0.876 | -0.083 | 0.323 | -0.123 | -0.251 | -0.552 | -0.83 (inactive) |
| CC(C)(C)OC(=O)CC[C@]1(C(=O)NCCN2CCOCC2)N=C(c2ccc(OCCCO)cc2)O[C@H]1c1ccccc1 | 2.21 | 0.358 | 0.75 | 0.955 | -0.0269 | -0.397 | 1.21 | -0.964 | 0.391 | -1.16 (inactive) |
| C=CCN1C(=O)[C@@]2(O[C@@H](CCO)[C@H]([Si](C)(C)c3ccc(OC)cc3)[C@H]2C)c2cc(N3C(=O)c4ccccc4Oc4ccccc43)ccc21 | 0.939 | 0.551 | 0.17 | 0.485 | 0.144 | 0.675 | 0.00401 | 0.24 | 0.615 | -1.49 (inactive) |
| COc1ccc(NN2C(C(O)c3ccccn3)C=CC3C(=O)N(C4CCCCC4)C(=O)C32)cc1 (stereo not given) | 0.914 | 1.22 | 0.342 | 0.955 | 0.888 | 0.421 | 0.717 | -0.223 | 0.836 | -2.74 (inactive) |
| C=C(C(=O)CC[C@H](OC(=O)c1cccnc1)c1cccc(OCCO)c1)C(C)C | 0.0024 | -0.498 | -0.136 | -0.744 | -1.01 | -0.464 | 0.838 | 0.0695 | -0.168 | -0.894 (inactive) |
| O=C1C2C=CC(C(O)c3cc(C(F)(F)F)cc(C(F)(F)F)c3)N(Nc3ccc([N+](=O)[O-])cc3)C2C(=O)N1c1ccccc1 (stereo not given) | 0.338 | 1.24 | 0.681 | 1.02 | 1.05 | 0.4 | -0.953 | 0.953 | 0.599 | 0.833 (inactive) |
| O=C1O[C@@H](c2ccccc2)[C@@H](c2ccccc2)N2[C@@H](c3ccc(O)cc3)[C@]3(C(=O)Nc4ccc(C#CCCO)cc43)[C@@H](C(=O)Nc3nc4ccccc4s3)[C@H]12 | 0.709 | 1.23 | 0.31 | 0.682 | 1.25 | 1.01 | -2.38 | 0.531 | 0.552 | -0.155 (inactive) |
